The record followed here is publication PMC7862700, “An all-to-all approach to the identification of sequence-specific readers for epigenetic DNA modifications on cytosine”.

Holding throughout (assay): DAPPL (digital affinity profiling via proximity ligation, sequencing); 10 mM Tris-HCl pH 7.5, 50 mM NaCl, 1 mM DTT, 4% glycerol, room temperature, 30 min; GST-TFs on glutathione beads, 16-mer random dsDNA library, 0.1% formaldehyde crosslink after washing; high values mean tight binding
One assay addresses T1, FEV (Homo sapiens, UniProt Q99581 1-238).
T1 sequence: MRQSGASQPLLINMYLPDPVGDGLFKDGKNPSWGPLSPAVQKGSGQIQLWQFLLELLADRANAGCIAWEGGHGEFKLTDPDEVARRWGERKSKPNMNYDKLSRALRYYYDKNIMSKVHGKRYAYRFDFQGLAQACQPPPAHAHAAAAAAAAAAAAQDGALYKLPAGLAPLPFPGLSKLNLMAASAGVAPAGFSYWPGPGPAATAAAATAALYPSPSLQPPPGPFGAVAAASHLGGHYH
Particulars: protein: recombinant; tags: N-terminal GST; dsDNA, one strand shown. Summed up:
(§1)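 Binding signal is defined as a hexamer's read frequency for one factor over its frequency for the tag-only sample. To obtain reads, GST-fused human transcription factors were expressed in yeast, captured on glutathione beads, barcoded with DNA and pooled with that sample. Pools met 200 nmole of a 16-mer random double-stranded DNA library in Tris/NaCl/DTT/glycerol buffer for 30 min at room temperature before washing, 0.1% formaldehyde crosslinking, proximity ligation (BsaI/T4 ligase, 1 h, 37 °C), PCR and Illumina NextSeq500 sequencing.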

A further assay deals with ETV5 (Homo sapiens, UniProt P41161 1-510). Particulars: protein: recombinant; tags: N-terminal GST; dsDNA, one strand shown. The gist of the method: as §1
The next assay has as its target HSF1 (Homo sapiens, UniProt Q00613 1-529). Particulars: protein: recombinant; tags: N-terminal GST; chain copies: 3; dsDNA, one strand shown. The gist of the method: as §1
The next assay has as its target T2, SPIC (Homo sapiens, UniProt Q8N5J4 1-248).
T2 sequence: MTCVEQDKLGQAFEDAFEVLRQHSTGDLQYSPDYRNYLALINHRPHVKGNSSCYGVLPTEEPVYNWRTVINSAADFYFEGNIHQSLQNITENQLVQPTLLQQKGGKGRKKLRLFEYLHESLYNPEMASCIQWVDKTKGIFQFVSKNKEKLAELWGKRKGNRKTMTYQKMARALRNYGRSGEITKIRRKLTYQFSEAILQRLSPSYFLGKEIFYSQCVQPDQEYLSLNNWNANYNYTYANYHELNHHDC
Particulars: protein: recombinant; tags: N-terminal GST; dsDNA, one strand shown. Summed up: as §1

In another assay the target is ELF4 (Homo sapiens, UniProt Q99607 1-663). Particulars: protein: recombinant; tags: N-terminal GST; dsDNA, one strand shown. The gist of the method:
as §1

A further assay deals with T3, ELK4 (Homo sapiens, UniProt P28324-2 1-405).
T3 sequence: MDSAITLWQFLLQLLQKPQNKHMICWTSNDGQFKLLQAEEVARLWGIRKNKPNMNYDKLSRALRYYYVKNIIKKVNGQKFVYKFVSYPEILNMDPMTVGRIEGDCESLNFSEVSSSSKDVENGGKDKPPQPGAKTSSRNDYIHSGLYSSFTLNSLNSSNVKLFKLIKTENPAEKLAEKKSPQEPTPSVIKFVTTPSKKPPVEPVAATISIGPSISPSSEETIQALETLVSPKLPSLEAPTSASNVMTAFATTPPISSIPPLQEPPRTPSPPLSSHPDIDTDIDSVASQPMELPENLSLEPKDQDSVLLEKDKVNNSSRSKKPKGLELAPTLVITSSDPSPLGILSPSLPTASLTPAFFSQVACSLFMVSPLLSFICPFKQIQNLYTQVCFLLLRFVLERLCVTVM
Particulars: protein: recombinant; tags: N-terminal GST; dsDNA, one strand shown. The gist of the method:
as §1

Another assay has as its target T4, ETV2 (Homo sapiens, UniProt O00321 1-342).
T4 sequence: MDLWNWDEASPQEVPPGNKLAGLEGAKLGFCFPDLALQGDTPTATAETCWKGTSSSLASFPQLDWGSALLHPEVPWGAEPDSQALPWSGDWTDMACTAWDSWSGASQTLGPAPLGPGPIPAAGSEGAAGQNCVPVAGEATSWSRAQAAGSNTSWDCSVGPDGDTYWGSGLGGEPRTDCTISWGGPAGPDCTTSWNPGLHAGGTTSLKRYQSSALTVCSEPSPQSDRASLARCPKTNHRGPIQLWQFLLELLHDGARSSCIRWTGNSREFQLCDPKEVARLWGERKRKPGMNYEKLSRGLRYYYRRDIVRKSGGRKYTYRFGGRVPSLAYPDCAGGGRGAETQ
Particulars: protein: recombinant; tags: N-terminal GST; dsDNA, one strand shown. The gist of the method: as §1

The target of the next assay is T5, ELF3 (Homo sapiens, UniProt P78545 1-371).
T5 sequence: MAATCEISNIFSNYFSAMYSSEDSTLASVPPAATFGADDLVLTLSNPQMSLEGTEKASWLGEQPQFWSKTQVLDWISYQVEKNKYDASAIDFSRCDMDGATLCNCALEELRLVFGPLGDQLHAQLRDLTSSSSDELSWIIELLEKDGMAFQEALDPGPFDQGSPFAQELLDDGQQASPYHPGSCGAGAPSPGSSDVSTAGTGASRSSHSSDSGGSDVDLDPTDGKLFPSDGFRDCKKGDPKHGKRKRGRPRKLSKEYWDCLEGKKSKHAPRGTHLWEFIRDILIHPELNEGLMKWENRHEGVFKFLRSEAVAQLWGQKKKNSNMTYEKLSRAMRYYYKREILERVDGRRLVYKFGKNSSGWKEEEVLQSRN
Particulars: protein: recombinant; tags: N-terminal GST; dsDNA, one strand shown. Summed up:
as §1

Another assay addresses CRX (Homo sapiens, UniProt O43186 1-299). Particulars: protein: recombinant; tags: N-terminal GST; dsDNA, one strand shown. Summed up: as §1
For the next assay, the target named is ETV1 (Homo sapiens, UniProt P50549 1-477). Particulars: protein: recombinant; tags: N-terminal GST; dsDNA, one strand shown. The gist of the method: as §1
In another assay the target is T6, ERF (Homo sapiens, UniProt P50548 1-548).
T6 sequence: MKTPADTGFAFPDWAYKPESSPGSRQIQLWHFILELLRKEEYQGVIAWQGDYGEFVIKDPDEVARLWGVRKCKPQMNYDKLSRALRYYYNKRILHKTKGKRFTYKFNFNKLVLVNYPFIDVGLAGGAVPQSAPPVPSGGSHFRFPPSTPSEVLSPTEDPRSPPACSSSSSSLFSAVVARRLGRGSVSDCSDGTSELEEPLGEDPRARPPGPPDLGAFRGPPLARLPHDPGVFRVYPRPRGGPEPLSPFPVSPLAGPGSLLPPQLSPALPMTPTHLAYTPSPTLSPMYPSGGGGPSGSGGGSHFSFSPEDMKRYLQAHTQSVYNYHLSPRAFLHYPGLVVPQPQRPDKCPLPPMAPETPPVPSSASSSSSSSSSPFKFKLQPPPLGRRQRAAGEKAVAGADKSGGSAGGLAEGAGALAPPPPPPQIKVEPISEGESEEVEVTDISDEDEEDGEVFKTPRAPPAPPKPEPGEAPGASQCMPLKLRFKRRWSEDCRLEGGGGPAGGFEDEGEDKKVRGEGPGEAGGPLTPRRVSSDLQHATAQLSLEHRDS
Particulars: protein: recombinant; tags: N-terminal GST; dsDNA, one strand shown. Summed up:
as §1

The target in the next assay is T7, ETV3L (Homo sapiens, UniProt Q6ZN32 1-361).
T7 sequence: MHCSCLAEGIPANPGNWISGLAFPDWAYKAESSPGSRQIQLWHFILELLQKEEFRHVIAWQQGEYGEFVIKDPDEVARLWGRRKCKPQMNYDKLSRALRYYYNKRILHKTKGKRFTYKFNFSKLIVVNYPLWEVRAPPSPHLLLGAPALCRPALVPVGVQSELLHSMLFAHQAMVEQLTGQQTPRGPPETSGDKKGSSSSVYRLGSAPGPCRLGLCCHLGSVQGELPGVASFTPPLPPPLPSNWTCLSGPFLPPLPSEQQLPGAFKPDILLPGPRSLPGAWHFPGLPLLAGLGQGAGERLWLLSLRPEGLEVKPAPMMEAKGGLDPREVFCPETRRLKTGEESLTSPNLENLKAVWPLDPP
Particulars: protein: recombinant; tags: N-terminal GST; dsDNA, one strand shown. Summed up: as §1

Another assay addresses T8, ETS2 (Homo sapiens, UniProt P15036 1-469).
T8 sequence: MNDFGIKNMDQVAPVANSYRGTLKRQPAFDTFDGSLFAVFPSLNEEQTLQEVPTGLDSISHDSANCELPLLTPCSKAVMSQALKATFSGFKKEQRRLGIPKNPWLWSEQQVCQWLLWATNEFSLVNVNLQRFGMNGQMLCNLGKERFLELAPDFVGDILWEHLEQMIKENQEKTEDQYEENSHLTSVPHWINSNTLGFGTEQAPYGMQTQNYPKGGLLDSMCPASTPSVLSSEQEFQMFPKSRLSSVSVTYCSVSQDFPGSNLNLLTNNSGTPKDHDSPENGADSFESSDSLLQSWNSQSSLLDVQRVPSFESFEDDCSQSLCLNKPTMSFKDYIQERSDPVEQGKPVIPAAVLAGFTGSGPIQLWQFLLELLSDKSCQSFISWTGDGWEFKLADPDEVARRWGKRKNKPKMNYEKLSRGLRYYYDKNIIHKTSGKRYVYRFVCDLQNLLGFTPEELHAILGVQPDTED
Particulars: protein: recombinant; tags: N-terminal GST; dsDNA, one strand shown. The gist of the method:
as §1

Another assay deals with T9, SPDEF (Homo sapiens, UniProt O95238 1-335).
T9 sequence: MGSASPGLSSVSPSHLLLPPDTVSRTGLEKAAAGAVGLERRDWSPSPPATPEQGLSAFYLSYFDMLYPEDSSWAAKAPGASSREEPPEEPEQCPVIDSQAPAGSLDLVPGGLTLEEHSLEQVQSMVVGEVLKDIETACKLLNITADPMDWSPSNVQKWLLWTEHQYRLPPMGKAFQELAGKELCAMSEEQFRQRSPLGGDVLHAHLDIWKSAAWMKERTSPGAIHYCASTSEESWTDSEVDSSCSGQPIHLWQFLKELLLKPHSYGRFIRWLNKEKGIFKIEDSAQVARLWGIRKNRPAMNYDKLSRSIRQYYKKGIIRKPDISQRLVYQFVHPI
Particulars: protein: recombinant; tags: N-terminal GST; dsDNA, one strand shown. Summed up: as §1

The target of a further assay is T10, ETV7 (Homo sapiens, UniProt Q9Y603 1-341).
T10 sequence: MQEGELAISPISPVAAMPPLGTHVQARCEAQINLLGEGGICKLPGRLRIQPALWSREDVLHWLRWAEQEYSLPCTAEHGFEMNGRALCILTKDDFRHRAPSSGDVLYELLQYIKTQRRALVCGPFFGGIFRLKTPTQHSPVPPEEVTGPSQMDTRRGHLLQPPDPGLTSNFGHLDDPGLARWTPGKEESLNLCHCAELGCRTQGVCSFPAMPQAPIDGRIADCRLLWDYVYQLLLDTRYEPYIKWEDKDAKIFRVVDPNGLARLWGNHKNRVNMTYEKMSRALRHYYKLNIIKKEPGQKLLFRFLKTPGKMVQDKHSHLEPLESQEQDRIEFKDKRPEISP
Particulars: protein: recombinant; tags: N-terminal GST; dsDNA, one strand shown. The gist of the method: as §1

A further assay deals with T11, ELF5 (Homo sapiens, UniProt Q9UKW6-2 1-255).
T11 sequence: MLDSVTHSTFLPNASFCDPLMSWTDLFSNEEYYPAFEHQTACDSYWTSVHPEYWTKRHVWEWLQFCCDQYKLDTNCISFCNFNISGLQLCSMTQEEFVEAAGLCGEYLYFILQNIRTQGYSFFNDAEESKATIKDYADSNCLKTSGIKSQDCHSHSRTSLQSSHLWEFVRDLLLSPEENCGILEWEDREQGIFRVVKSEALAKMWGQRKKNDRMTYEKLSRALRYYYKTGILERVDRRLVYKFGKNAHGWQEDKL
Particulars: protein: recombinant; tags: N-terminal GST; dsDNA, one strand shown. Summed up:
as §1

Another assay deals with T12, ETV3 (Homo sapiens, UniProt P41162-2 1-143).
T12 sequence: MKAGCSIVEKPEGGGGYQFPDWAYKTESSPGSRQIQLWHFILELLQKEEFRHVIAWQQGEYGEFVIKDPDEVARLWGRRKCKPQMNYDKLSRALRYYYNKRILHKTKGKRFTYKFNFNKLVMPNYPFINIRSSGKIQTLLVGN
Particulars: protein: recombinant; tags: N-terminal GST; dsDNA, one strand shown. The gist of the method: as §1

A further assay addresses ETV6 (Homo sapiens, UniProt P41212 1-452). Particulars: protein: recombinant; tags: N-terminal GST; dsDNA, one strand shown. Summed up:
as §1

ELF4, sequence (Q99607 whole entry): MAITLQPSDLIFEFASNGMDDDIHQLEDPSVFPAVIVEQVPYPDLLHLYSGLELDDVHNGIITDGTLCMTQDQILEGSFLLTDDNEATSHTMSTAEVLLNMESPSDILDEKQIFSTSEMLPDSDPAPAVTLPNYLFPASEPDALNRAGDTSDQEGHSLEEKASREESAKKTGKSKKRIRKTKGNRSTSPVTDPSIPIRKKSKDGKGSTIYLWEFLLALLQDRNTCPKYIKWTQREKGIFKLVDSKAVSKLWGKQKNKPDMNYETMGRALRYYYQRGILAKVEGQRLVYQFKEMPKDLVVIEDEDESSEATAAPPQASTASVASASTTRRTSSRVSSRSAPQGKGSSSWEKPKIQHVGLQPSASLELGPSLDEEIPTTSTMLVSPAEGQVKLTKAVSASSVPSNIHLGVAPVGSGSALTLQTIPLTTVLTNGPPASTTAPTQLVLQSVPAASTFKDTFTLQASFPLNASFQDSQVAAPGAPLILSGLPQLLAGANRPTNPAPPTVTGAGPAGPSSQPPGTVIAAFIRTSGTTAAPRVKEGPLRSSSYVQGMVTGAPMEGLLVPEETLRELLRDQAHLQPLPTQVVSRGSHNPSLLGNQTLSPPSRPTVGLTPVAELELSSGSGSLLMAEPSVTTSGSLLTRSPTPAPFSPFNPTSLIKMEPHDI
CRX, sequence (O43186 whole entry): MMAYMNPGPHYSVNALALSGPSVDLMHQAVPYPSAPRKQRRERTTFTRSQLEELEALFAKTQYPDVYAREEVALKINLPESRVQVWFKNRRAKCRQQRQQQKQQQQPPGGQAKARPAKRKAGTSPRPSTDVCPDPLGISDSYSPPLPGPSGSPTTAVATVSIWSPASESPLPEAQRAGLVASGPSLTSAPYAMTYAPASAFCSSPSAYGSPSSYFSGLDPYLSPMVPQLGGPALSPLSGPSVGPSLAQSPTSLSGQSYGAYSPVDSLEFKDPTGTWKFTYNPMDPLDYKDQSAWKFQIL
ETV5, sequence (P41161 whole entry): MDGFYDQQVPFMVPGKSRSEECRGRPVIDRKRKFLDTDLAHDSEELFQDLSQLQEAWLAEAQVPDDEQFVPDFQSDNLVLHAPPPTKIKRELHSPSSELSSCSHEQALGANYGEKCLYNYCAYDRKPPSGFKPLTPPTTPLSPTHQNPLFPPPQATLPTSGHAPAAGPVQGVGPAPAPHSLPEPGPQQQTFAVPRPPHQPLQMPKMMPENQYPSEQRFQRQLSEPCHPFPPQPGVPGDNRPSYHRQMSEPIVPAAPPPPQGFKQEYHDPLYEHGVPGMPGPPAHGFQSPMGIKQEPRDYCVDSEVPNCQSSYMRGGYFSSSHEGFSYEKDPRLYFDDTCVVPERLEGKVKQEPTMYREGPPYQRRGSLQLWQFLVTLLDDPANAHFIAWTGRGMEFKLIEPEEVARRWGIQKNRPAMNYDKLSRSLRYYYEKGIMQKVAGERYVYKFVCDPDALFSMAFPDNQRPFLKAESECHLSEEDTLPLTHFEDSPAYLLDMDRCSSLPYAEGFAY
ETV1, sequence (P50549 whole entry): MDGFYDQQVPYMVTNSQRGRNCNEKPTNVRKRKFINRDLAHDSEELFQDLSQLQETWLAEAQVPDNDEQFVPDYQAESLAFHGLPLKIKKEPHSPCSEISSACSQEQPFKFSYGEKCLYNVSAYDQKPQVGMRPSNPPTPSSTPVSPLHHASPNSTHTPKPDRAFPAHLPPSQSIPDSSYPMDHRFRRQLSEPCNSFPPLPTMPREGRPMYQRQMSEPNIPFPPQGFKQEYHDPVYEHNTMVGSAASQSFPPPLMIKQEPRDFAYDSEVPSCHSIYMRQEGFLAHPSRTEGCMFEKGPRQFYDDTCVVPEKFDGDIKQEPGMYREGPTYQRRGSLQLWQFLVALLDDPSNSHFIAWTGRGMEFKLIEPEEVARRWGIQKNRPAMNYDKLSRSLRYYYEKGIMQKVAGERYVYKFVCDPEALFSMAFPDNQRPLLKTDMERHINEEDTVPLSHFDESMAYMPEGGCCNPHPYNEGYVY
HSF1, sequence (Q00613 whole entry): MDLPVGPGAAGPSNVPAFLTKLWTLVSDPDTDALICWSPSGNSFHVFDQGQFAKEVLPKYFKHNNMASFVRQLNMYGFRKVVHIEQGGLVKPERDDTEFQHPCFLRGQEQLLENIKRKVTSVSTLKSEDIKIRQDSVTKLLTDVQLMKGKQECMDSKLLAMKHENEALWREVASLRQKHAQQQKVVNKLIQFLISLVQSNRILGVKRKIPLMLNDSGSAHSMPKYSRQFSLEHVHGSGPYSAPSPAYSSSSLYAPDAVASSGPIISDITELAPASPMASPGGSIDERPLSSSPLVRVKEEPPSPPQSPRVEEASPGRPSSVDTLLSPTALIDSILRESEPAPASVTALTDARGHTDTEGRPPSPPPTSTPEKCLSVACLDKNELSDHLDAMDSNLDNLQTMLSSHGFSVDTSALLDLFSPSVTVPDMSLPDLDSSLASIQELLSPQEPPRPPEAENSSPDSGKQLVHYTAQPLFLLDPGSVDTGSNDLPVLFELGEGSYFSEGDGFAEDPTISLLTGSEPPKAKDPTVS
ETV6, sequence (P41212 whole entry): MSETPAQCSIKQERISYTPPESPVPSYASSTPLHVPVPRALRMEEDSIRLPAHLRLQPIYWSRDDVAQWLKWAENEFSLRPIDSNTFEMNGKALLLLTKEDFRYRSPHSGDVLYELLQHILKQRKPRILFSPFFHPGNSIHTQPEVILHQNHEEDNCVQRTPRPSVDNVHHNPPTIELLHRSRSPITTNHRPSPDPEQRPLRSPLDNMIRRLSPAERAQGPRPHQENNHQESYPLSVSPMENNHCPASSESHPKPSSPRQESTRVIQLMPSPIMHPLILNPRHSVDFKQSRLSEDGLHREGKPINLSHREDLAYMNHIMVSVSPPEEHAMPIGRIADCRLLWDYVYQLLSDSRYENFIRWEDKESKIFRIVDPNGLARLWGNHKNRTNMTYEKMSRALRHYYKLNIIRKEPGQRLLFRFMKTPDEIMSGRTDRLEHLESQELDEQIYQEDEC

In the case of AATGCG, the binding signal in the assay with FEV was 1.27 fold enrichment (6-mer frequency, TF over GST control); in the assay with ETV5, 1.2 fold enrichment (6-mer frequency, TF over GST control); with HSF1, 1.13 fold enrichment (6-mer frequency, TF over GST control); with SPIC it was 1.22 fold enrichment (6-mer frequency, TF over GST control); with ELF4, 1.33 fold enrichment (6-mer frequency, TF over GST control); with ELK4, 1.25 fold enrichment (6-mer frequency, TF over GST control). Also, the binding signal with ETV2 was 1.34 fold enrichment (6-mer frequency, TF over GST control); in the assay with ELF3 it was 1.43 fold enrichment (6-mer frequency, TF over GST control); with CRX, 1.36 fold enrichment (6-mer frequency, TF over GST control); with ETV1 it was 1.3 fold enrichment (6-mer frequency, TF over GST control); with ERF, 1.18 fold enrichment (6-mer frequency, TF over GST control); with ETV3L, 1.36 fold enrichment (6-mer frequency, TF over GST control). Besides, the binding signal with ETS2 was 1.3 fold enrichment (6-mer frequency, TF over GST control); with SPDEF it was 1.26 fold enrichment (6-mer frequency, TF over GST control); in the assay with ETV7, 1.21 fold enrichment (6-mer frequency, TF over GST control); with ELF5 it was 1.3 fold enrichment (6-mer frequency, TF over GST control); in the assay with ETV3, 1.22 fold enrichment (6-mer frequency, TF over GST control); with ETV6, 1.29 fold enrichment (6-mer frequency, TF over GST control).
